hiPSC survival = enhancers of single-cell hiPSC survival, primary screen, ATPlite luminescence; 100% = ROCK inhibitor wells, 0% = DMSO; survival enhancement, % at 20 µM; actives 0.044% (n = 360,000); AID 602274, 2012; in the data active = survival enhancement above about 18%;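 note: cells exposed to compounds for 16 hours before the ATP read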
TWEAK-Fn14 inh = inhibitors of TWEAK-Fn14 signaling, primary screen, luciferase reporter cells, uHTS. actives 2% (n = 360,000). inhibition, % at 10 µM. TWEAK-stimulated Fn14 reporter cells, luciferase luminescence, 8 h; in the data active = inhibition above about 50%
CF NFkB inh = inhibitors of PAF-induced NF-kB signaling, primary screen, cell-based, GFP fluorescence, uHTS; actives 0.86% (n = 360,000); KKLEB NF-kB-GFP reporter, GFP fluorescence overnight; AID 588850, 2011; inhibition, % at 5 µM;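 active = at least 50% inhibition at 5 µM, scaled per plate between neutral and stimulator controls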;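 note: PAF is a Pseudomonas aeruginosa culture filtrate used as stimulus; plate controls were PAF-stimulated DMSO wells for no effect and unstimulated DMSO wells for full effect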
HIF-2a inh = HIF-2a reporter inhibitors, primary screen, luminescence, 786-0 RCC cells. actives 0.72% (n = 360,000). inhibition, % at 18.8 µM. 786-0 RCC cells HIF-2a reporter, luciferase luminescence, overnight. AID 624352, 2012;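 active = inhibition of the luminescence signal of 40% or more relative to plate controls, in a single-dose primary screen at 18.75 µM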
KKLEB tox = cytotoxicity in KKLEB CF airway cells, primary screen, cytotoxicity control for CF NF-kB inhibitor project, cell-based, uHTS, fluorescence assay plates; activity change (cytotoxicity), % at 5 µM; KKLEB CF airway cells viability, ATPlite luminescence, overnight; stronger effect = lower value; cells stimulated with P. aeruginosa culture filtrate; actives 0.36% (n = 360,000); AID 602141, 2011;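 active = corrected activity change at or below -50% at 5 µM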
LGR2 antag = inhibitors of bursicon-induced LGR2 CRE-luciferase signal, primary screen, cell-based, HEK293, CRE-luciferase reporter, bursicon stimulation; Drosophila bursicon receptor LGR2 (rickets); bursicon-stimulated, 4 h; inhibition, % at 9.99 µM; actives 0.35% (n = 380,000);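 active = drop in luminescence signal, shown as inhibition above about 50% in the replicate tests, limit read from the data, passing the limit was not always enough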;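 note: agonist challenge used bursicon conditioned medium at about half maximal strength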
* = called active by the depositor; ? = inconclusive; . = no result shown. In the library only some 2.3% were active in any assay of this set; here they are far more common.

SMILES	hiPSC survival	TWEAK-Fn14 inh	CF NFkB inh	HIF-2a inh	KKLEB tox	LGR2 antag
Cc1ccc2cc(CCNS(=O)(=O)c3ccc(F)cc3)c(=O)[nH]c2c1C	1.1	59.0*	-19.6	-3.3	6.1	7.3
O=C(N/N=C\c1ccc([N+](=O)[O-])s1)c1cncc(Br)c1	-1.7	52.6*	11.9	-23.0	16.4	.
O=C(COC(=O)c1ccccc1NCCO)NCC1CCCCC1	-0.6	50.1*	10.7	-96.1	-12.5	-28.0
C[C@@H]1CCCCO[C@@H](CN(C)C(=O)Nc2ccccc2)[C@H](C)CN([C@@H](C)CO)C(=O)c2cc(NC(=O)Nc3cccc4ccccc34)ccc2O1	.	.	.	.	.	15.4
COc1cc([N+](=O)[O-])ccc1-c1ccc(/C=C2\C(=O)ON=C2c2ccccc2)o1	-0.1	67.9*	86.7*	9.5	-24.9	-2.6
CCN(CC)c1ccc2c(O)cc(=O)oc2c1	-0.5	85.5*	3.2	4.4	9.9	-135.6
COc1ccc(NC(=S)Nc2cccc3ccccc23)cc1OC	-0.6	94.5*	-9.2	-108.9	9.5	-21.7
Cc1cccc(Nc2nc(N3CCOCC3)nc(N3CCOCC3)n2)c1	0.0	-4.8	50.8*	29.2	-14.4	2.3
COc1ccc(CCNC(=O)c2cnccn2)cc1	1.2	-11.6	10.5	-39.2	-11.8	-4.6
O=[N+]([O-])c1ccc(N/N=C/c2sc(N3CCOCC3)nc2-c2ccccc2)c(S(=O)(=O)Nc2ccccc2Cl)c1	-1.6	69.4*	26.1	31.0	-28.8	?
COC(=O)c1sccc1N/N=C/c1cccc(Oc2ccccc2)c1	-0.2	52.6*	-4.7	-83.1	13.9	20.3
O=C(NC1CCC1)[C@@H]1[C@@H](CO)[C@@H]2Cn3c(cccc3=O)[C@@H]2N1CCc1ccccc1	.	.	.	.	.	1.8
C=CCC[C@H](Cc1ccc(F)cc1)C(=O)OC[C@H](Cc1c[nH]c2ccccc12)NC(=O)[C@@H](CC=C)CC(=O)N(CCO)Cc1ccccc1	1.2	60.0*	2.8	-8.5	0.4	45.5
O=C(O)C1CCCCC1C(=O)Nc1ccc2c(c1)OCCO2 (stereo not drawn)	0.0	82.6*	8.9	-13.1	0.7	.
CCn1c(SCC(=O)N/N=C/c2ccc(C)o2)nnc1-c1ccc(C(C)(C)C)cc1	-0.5	27.4	-2.9	-13.2	-2.1	-2.1
CCNC(=O)Nc1ccc2c(c1)C(=O)N(C)[C@@H]1CC[C@@H](CC(=O)NCC3CCCCC3)O[C@@H]1CO2	.	.	.	.	.	3.2
CC1=NN(c2ccc(C(=O)O)cc2)C(=O)/C1=C/c1ccc(-c2ccccc2F)o1	-0.4	-26.5	-5.2	-4.8	-1.2	.
Cc1cccc(NC(=S)N=Nc2c(O)n(CN3CCOCC3)c3ccccc23)c1C	3.4	50.3*	-1.1	17.0	12.2	17.1
CC(=O)C1CCC2C3CCC4=CC(=O)CCC4(C)C3(F)C(O)CC12C (stereo not drawn)	6.0	-7.5	60.9*	15.1	-2.7	12.0
O=C(O)c1cc(C(=O)C2CCCCC2)c[nH]1	-0.9	5.6	17.0	14.5	-14.9	-16.6
C[C@H](O)C#Cc1cnc2c(c1)C(=O)N([C@H](C)CO)C[C@H](C)[C@@H](CN(C)C(=O)c1ccncc1)O2	.	.	.	.	.	-5.1
CCOC(=O)c1c(C)oc2c1cc(O)c1ccccc12	-2.4	74.0*	-14.7	-37.0	-5.2	.
COCC(=O)Nc1ccc2c(c1)C(=O)N(C)[C@@H]1CC[C@H](CC(=O)NCC3CCCCC3)O[C@@H]1CO2	.	.	.	.	.	-3.9
Cc1cccc(C(=O)n2c(=S)nc3cc(C)ccn32)c1	-0.8	85.4*	-33.1	-58.1	-30.8	79.8*
COc1ccc(CC(=O)NC(C)c2nnc(SCc3nc4ccccc4c(=O)[nH]3)n2C)cc1 (stereo not drawn)	-1.0	75.1*	3.5	4.7	4.6	.
SMILES	hiPSC survival	TWEAK-Fn14 inh	CF NFkB inh	HIF-2a inh	KKLEB tox	LGR2 antag
CCN(CC)S(=O)(=O)c1cccc(NC(=O)c2ccc(-n3nc(C)cc3C)cc2)c1	-1.6	60.3*	-27.3	1.3	22.4	33.1
COc1ccc(C(=O)Nc2cnccn2)cc1[N+](=O)[O-]	-0.4	6.3	-20.6	-10.1	17.0	13.4
CCCNC(=O)[C@@H]1[C@@H](CO)[C@@H]2Cn3c(ccc(-c4ccc(OC)cc4)c3=O)[C@H]1N2CC	.	.	.	.	.	-6.6
C[C@@H]1CN([C@@H](C)CO)C(=O)Cc2cc(NC(=O)Nc3ccc4c(c3)OCO4)ccc2O[C@@H]1CN(C)Cc1ccc(C(=O)Nc2ccccc2N)cc1	.	.	.	.	.	-17.7
Cc1cc(NC(=O)CCCSc2nc(-c3ccco3)cc(C(F)(F)F)n2)no1	-2.4	-7.1	6.1	3.5	-9.0	4.3
O=C(O)c1cc(C(=O)C2CC2)c[nH]1	23.2*	-6.3	7.8	13.7	-7.4	-49.2
C[C@H](CO)N1C[C@H](C)[C@@H](CN(C)C(=O)Nc2cccc3ccccc23)Oc2ccc(NS(=O)(=O)c3cn(C)cn3)cc2CC1=O	.	.	.	.	.	19.9
C[C@@H]1CN([C@@H](C)CO)S(=O)(=O)c2ccc(C#CC3CC3)cc2O[C@H]1CN(C)C(=O)CC1CC1	.	.	.	.	.	-5.1
Cc1noc(C)c1NC(=O)Nc1ccc2c(c1)C(=O)N([C@H](C)CO)C[C@H](C)[C@@H](CN(C)C(=O)Nc1cccc3ccccc13)O2	.	.	.	.	.	2.6
CCCNC(=O)N1[C@H](C#N)[C@H](c2ccc(C#Cc3ccc(F)cc3)cc2)[C@H]1CO	.	.	.	.	.	52.6*
O=C(Oc1ccc2ccc(=O)oc2c1)C1CCCCC1	-2.0	-3.2	-9.8	12.9	1.0	-6.1
N#Cc1c(N)n(CCc2ccc(F)cc2)c2nc3ccccc3nc12	-0.7	62.6*	34.7	-23.9	-7.4	.
CCOC(=O)Cc1n[nH]c(=O)c2ccccc12	-1.1	-13.0	8.2	10.3	8.3	2.5
Cc1cccc(Nc2nnc(SCC(=O)Nc3cccc(S(=O)(=O)N4CCCCC4)c3)s2)c1	-0.8	59.7*	10.5	-200.1	-16.4	-50.9
O=S1(=O)CC(c2ccccc2)=NN=C(c2ccccc2)C1	-2.8	88.6*	-31.2	-150.9	-40.7	-79.2
Cc1sc2ncnc(NCC3CCCO3)c2c1C (stereo not drawn)	1.6	11.7	-4.3	10.5	-7.0	2.7
C[C@@H]1CN([C@@H](C)CO)C(=O)Cc2cc(NC(=O)CCCN(C)C)ccc2O[C@H]1CN(C)S(=O)(=O)c1ccccc1	.	.	.	.	.	-14.9
N/C(=N\OC(=O)c1cccc(F)c1)c1ccccn1	-0.5	84.0*	-18.5	5.2	-5.5	?
